This passage reports outcome, activity change, negative = inhibition and viability change, negative = cytotoxic results from PubChem BioAssay (Tox21).

Results filed as inconclusive are left out. Unmarked numbers belong to inactive results. The source made the active and inactive calls. Unless noted, calls come from the whole dose curve; as a rule, active = well fitted inhibition curve with a large enough effect in the repeat runs; inconclusive = weak or mixed curves, or effect the other way; inactive = no such curve, though single readings can be large or run the other way.

The target of the first test is Nuclear receptor ROR-gamma (Homo sapiens) (UniProt P51449). Description: qHTS assay to identify small molecule antagonists of the retinoid-related orphan receptor gamma (ROR-gamma) signaling pathway (AID 1159521; note: top concentration of the series differs between compounds; % is set by controls: 0 for no effect and ±100 for the full control effect; nearly all actives have a fitted effect of over 50% in size). As to conditions: Tet-on RORgamma CHO cells, RORE-luciferase, 16 h; series mostly up to 92.4 µM. The procedure, abridged: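 Tet-on RORγ CHO cells carrying a ROR response element–luciferase reporter were pretreated with compounds for 2 h, then induced with 1 uM (final) doxycycline hyclate for 16 h at 37 C. Antagonism was read as decreased ONE-Glo luminescence.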
On the technique in general: Quantitative high-throughput screening tests each substance at several concentrations.
Take `C=CCN1CCc2nc(N)sc2CC1`: the result was inactive.
Same read-out and setting: next, `O=C(O)Cc1c(Cl)ccc(Cl)c1Cl`: “inactive”; `CCCCCCCCCCCCCC(=O)OCC`: “inactive”; `CC(=O)OCC(=O)[C@@]1(O)CC[C@H]2[C@@H]3CCC4=CC(=O)C=C[C@]4(C)[C@H]3[C@@H](O)C[C@@]21C`: “inactive”.
The same measure, in the same setting: to `Cc1cc(N)no1` belongs “inactive”; to `O=c1c(O)c(O)c1=O`, “inactive”; to `CC/C=C/CCCCCCCCCCOC(C)=O`, “inactive”.
Regarding `N=C(N)N`, the compound was called inactive.
On the same count and under the same terms, next, `CC(=O)Oc1ccc(C(C)=O)cc1`: “inactive”.
With `CC(=O)c1c(C)cc(C(C)(C)C)cc1C`, the compound was classed as inactive.
As to `CN(C)CCc1c[nH]c2ccc(C[C@H]3COC(=O)N3)cc12`, the compound was classed as inactive.
As for `O=C(O)/C=C(\CC(=O)O)C(=O)O`, the compound was classed as inactive.
In the case of `CC(C)(O)c1ccc(C(C)(C)O)cc1`, the result was inactive.
Take `Nc1cc(S(=O)(=O)O)ccc1O`: the compound was called inactive.
Take `CC(=O)Nc1ccc(S(=O)(=O)Nc2cc(C)on2)cc1`: the compound was called inactive.
With `CC(O)CCCCn1c(=O)c2c(ncn2C)n(C)c1=O` (stereo unspecified), the compound was called inactive.
Take `CCC(C)c1nccnc1OC` (stereo unspecified): the call was inactive.
The same measure, in the same setting: next, `CN(C)c1cc(NC(=O)CNC(C)(C)C)c(O)c2c1C[C@H]1C[C@H]3[C@H](N(C)C)C(=O)C(C(N)=O)=C(O)[C@@]3(O)C(=O)C1=C2O`: “inactive”; `CC1(C)CC(N)CC(C)(C)N1`: “inactive”; `C/C=C(\C)C(=O)OC/C=C(\C)CCC=C(C)C`: “inactive”.
On to `COC(=O)c1cc(Cl)c(NC(C)=O)cc1OC`, for which the outcome was inactive.
Turning to `O=C(c1ccccc1)c1cccc(O)c1`, the call was inactive.
As for `C=C(C)C(=O)OCCCC`, the result was inactive.
For the compound `CN(C)CCc1c[nH]c2ccc(CS(=O)(=O)N3CCCC3)cc12`, the compound was called inactive.
In the case of `Cc1ccc(O)c([N+](=O)[O-])c1`, the compound was called inactive.
With `C[C@]12C=CC(=O)C=C1[C@@H](F)C[C@@H]1[C@@H]2[C@@H](O)C[C@@]2(C)[C@H]1CC[C@]2(O)C(=O)CO`, the outcome was inactive.
Same read-out and setting: next, `Cc1ccccc1OCC(=O)O`: “inactive”; `Cc1ccc(N)nc1`: “inactive”.
With `Cc1cc(C)c(C)c(C)c1`, the compound was called inactive.
Consider `CCCC(=O)OC`, for which the call was inactive.
As to `O=S(=O)(O)c1ccc(Cl)cc1`, the call was inactive.
As for `CN(C)c1ccncc1`, the compound was classed as inactive.
On to `CC(O)C(CO)C(C)O` (stereo unspecified), for which the result was inactive.
Take `CC1(C)S[C@@H]2[C@H](NC(=O)Cc3ccccc3)C(=O)N2[C@H]1C(=O)O` (tested in a mixture with another compound): the compound was called inactive.
On to `CN1CCN(C(=O)C2CCCCC2)CC1`, for which the result was inactive.
As to `C=CCCCCCCCCCCCCCC`, the activity change, negative = inhibition was -3.67% [at 19 µM].
Regarding `CC(C)(C)C(=O)CCc1ccc(Cl)cc1`, the result was inactive.
For `CCCc1ncc(C(=O)O)s1`, the compound was classed as inactive.

Tested on in another test: not listed separately
Description: qHTS assay to identify small molecule agonists of the AP-1 signaling pathway - cell viability counter screen (AID 1159525; calls by dose curve; note: nearly all actives have a fitted effect of over 55% in size). As to conditions: ME-180 (cervical carcinoma) AP-1-bla cells viability, ATP luminescence, 5 h; series mostly up to 76.8 µM. Put shortly:
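Intracellular ATP by Cell Titer Glo luminescence (30 min, RT) in the same ME-180 AP-1-bla wells after the 5 h compound exposure at 37 °C. Normalised to tetra n-octyl ammonium bromide and DMSO controls.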
Consider `C=CCN1CCc2nc(N)sc2CC1`, for which the result was inactive.
Turning to `O=C(O)Cc1c(Cl)ccc(Cl)c1Cl`, the call was inactive.
On to `CCCCCCCCCCCCCC(=O)OCC`, for which the outcome was inactive.
Still for that read-out and setting: to `CC(=O)OCC(=O)[C@@]1(O)CC[C@H]2[C@@H]3CCC4=CC(=O)C=C[C@]4(C)[C@H]3[C@@H](O)C[C@@]21C` belongs “inactive”; to `Cc1cc(N)no1`, “inactive”.
For the compound `O=c1c(O)c(O)c1=O`, the outcome was inactive.
Take `CC/C=C/CCCCCCCCCCOC(C)=O`: the compound was classed as inactive.
Still for that read-out and setting: to `N=C(N)N` belongs “inactive”; to `CC(=O)Oc1ccc(C(C)=O)cc1`, “inactive”; to `CC(=O)c1c(C)cc(C(C)(C)C)cc1C`, “inactive”.
In the case of `CN(C)CCc1c[nH]c2ccc(C[C@H]3COC(=O)N3)cc12`, the compound was called inactive.
On the same count and under the same terms, to `O=C(O)/C=C(\CC(=O)O)C(=O)O` belongs “inactive”; to `CC(C)(O)c1ccc(C(C)(C)O)cc1`, “inactive”; to `Nc1cc(S(=O)(=O)O)ccc1O`, “inactive”.
On the same count and under the same terms, to `CC(=O)Nc1ccc(S(=O)(=O)Nc2cc(C)on2)cc1` belongs “inactive”.
Consider `CC(O)CCCCn1c(=O)c2c(ncn2C)n(C)c1=O` (stereo unspecified), for which the result was inactive.
Turning to `CCC(C)c1nccnc1OC` (stereo unspecified), the result was inactive.
For `CN(C)c1cc(NC(=O)CNC(C)(C)C)c(O)c2c1C[C@H]1C[C@H]3[C@H](N(C)C)C(=O)C(C(N)=O)=C(O)[C@@]3(O)C(=O)C1=C2O`, the result was inactive.
Still for that read-out and setting: to `CC1(C)CC(N)CC(C)(C)N1` belongs “inactive”; to `C/C=C(\C)C(=O)OC/C=C(\C)CCC=C(C)C`, “inactive”; to `COC(=O)c1cc(Cl)c(NC(C)=O)cc1OC`, “inactive”.
The same measure, in the same setting: next, `O=C(c1ccccc1)c1cccc(O)c1`: “inactive”; `C=C(C)C(=O)OCCCC`: “inactive”.
`CN(C)CCc1c[nH]c2ccc(CS(=O)(=O)N3CCCC3)cc12`: the compound was called inactive.
As for `Cc1ccc(O)c([N+](=O)[O-])c1`, the compound was classed as inactive.
Consider `C[C@]12C=CC(=O)C=C1[C@@H](F)C[C@@H]1[C@@H]2[C@@H](O)C[C@@]2(C)[C@H]1CC[C@]2(O)C(=O)CO`, for which the compound was called inactive.
Turning to `Cc1ccccc1OCC(=O)O`, the outcome was inactive.
As for `Cc1ccc(N)nc1`, the call was inactive.
With `Cc1cc(C)c(C)c(C)c1`, the outcome was inactive.
Take `CCCC(=O)OC`: the compound was called inactive.
Take `O=S(=O)(O)c1ccc(Cl)cc1`: the result was inactive.
For the compound `CN(C)c1ccncc1`, the outcome was inactive.
On to `CC(O)C(CO)C(C)O` (stereo unspecified), for which the compound was called inactive.
As for `CC1(C)S[C@@H]2[C@H](NC(=O)Cc3ccccc3)C(=O)N2[C@H]1C(=O)O` (tested in a mixture with another compound), the compound was called inactive.
For `CN1CCN(C(=O)C2CCCCC2)CC1`, the result was inactive.
Turning to `C=CCCCCCCCCCCCCCC`, the viability change, negative = cytotoxic is 0.684% [at 15.8 µM].
For the compound `CC(C)(C)C(=O)CCc1ccc(Cl)cc1`, the call was inactive.
On to `CCCc1ncc(C(=O)O)s1`, for which the call was inactive.
